Reference: PubChem BioAssay (NCATS)
Records with an inconclusive call do not appear. Active and inactive are the calls of the source. Unless noted, the call rests on the fitted dose curve.

Key:
[1] = target: Estrogen receptor (Homo sapiens) (UniProt P03372); assay: qHTS assay for small molecule antagonists of estrogen receptor alpha signaling (AID 588513; active means well fitted curve in the direction sought with a large enough effect in the signal ratio, with a control signal flat, not every such curve was filed as active; the % refers to the signal ratio; further: on the % scale 0 is the no-effect control and ±100 the full control effect)
Estrogen receptor (Homo sapiens), sequence (P03372 whole entry, looked up): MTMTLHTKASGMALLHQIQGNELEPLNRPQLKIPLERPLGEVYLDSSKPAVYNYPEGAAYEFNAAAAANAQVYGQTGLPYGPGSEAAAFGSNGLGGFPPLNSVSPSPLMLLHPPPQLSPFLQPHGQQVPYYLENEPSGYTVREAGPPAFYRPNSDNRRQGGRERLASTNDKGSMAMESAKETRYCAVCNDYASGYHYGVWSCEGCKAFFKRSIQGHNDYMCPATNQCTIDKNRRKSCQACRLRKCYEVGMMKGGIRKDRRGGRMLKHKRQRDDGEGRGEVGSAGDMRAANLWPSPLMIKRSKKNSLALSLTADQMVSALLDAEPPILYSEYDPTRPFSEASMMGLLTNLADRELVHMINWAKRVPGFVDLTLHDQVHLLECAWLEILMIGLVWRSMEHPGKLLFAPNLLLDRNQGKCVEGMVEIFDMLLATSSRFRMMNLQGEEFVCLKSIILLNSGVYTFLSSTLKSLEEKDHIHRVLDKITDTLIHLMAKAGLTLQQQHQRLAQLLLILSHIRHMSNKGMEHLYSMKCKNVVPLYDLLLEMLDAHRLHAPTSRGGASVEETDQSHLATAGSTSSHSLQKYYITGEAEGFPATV
In short: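 Antagonist mode: inhibition of 0.5 nM 17-beta-estradiol-driven beta-lactamase reporter in HEK 293 ER-alpha-UAS-bla cells, 18 h at 37C, CCF4 readout after 2 h at RT. Normalised to estradiol and DMSO; titration fitted to Hill.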

[2] = qHTS assay for small molecule antagonists of peroxisome proliferator-activated receptor delta signaling (AID 588535); details: HEK293T PPARd-UAS-bla, beta-lactamase FRET ratio, 18 h; 460 nm channel;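 further: cells co-treated with a PPAR-delta agonist as stimulator during compound exposure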
In short: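 Beta-lactamase reporter read-out (405 nm excitation, 460/530 nm emission) after CCF4 loading for 2 hrs at RT. HEK293T PPAR-delta-UAS-bla cells, 2% charcoal/dextran FBS, compounds for 18 hrs at 37 C. Hill fit gave IC50 and efficacy.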

[3] = target: Vitamin D3 receptor (Homo sapiens) (UniProt P11473); assay: qHTS assay for small molecule antagonists of vitamin D receptor signaling (AID 588541);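 further: receptor activated by calcitriol during compound treatment; series mostly up to about 77 µM; on the % scale 0 is the no-effect control and ±100 the full control effect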
Vitamin D3 receptor (Homo sapiens), sequence (P11473 whole entry, looked up): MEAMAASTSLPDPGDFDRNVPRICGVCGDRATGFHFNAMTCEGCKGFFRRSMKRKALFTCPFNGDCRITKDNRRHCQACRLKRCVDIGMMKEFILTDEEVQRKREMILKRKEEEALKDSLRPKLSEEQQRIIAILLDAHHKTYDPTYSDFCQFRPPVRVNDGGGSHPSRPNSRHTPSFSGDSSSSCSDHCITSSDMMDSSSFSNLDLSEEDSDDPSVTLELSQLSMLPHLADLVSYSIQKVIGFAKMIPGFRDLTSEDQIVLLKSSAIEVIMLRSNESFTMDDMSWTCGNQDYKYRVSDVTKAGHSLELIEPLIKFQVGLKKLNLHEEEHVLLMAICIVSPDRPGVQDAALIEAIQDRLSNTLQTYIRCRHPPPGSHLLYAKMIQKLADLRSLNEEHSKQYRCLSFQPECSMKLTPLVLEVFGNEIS
In short: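 VDR-UAS-bla HEK293T cells in 2% charcoal-stripped FBS were stimulated with 1-alpha,25-dihydroxyvitamin D3 (3 nM final) plus compound for 16 h at 37 C. The beta-lactamase CCF4 readout was normalized to 50 nM agonist and DMSO, and Hill fits gave IC50.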

[4] = target: Vitamin D3 receptor (Homo sapiens) (UniProt P11473); assay: qHTS assay for small molecule agonists of vitamin D receptor signaling (AID 588543);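 further: 0% = DMSO basal and 100% = reference agonist control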
In short: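 Agonist-mode beta-lactamase reporter: HEK293T VDR-UAS-bla cells in charcoal-stripped 2% FBS, compound series 16 h 37 C, CCF4 2 h RT. EC50 from Hill fit, scaled against DMSO and 50 nM calcitriol control.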

[5] = qHTS assay for small molecule agonists of retinoid X receptor alpha signaling (AID 588544); details: HEK293T RXRa-UAS-bla, beta-lactamase reporter, 18 h; 530 nm emission;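 on activation: 0% = DMSO basal wells and 100% = reference agonist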
[6] = target: Retinoic acid receptor RXR-alpha (Homo sapiens) (UniProt P19793); assay: as above
Retinoic acid receptor RXR-alpha (Homo sapiens), sequence (P19793 whole entry, looked up): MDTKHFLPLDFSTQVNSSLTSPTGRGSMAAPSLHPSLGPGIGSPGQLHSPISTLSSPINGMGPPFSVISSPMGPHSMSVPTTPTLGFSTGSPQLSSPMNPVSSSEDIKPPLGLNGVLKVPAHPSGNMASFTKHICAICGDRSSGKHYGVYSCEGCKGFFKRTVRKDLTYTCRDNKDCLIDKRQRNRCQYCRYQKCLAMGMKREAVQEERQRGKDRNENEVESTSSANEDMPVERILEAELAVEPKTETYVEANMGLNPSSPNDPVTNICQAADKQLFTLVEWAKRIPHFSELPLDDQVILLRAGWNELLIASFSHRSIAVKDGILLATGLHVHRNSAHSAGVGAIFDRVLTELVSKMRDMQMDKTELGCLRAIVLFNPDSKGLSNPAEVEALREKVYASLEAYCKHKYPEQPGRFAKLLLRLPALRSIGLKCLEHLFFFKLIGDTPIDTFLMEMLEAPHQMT

[7] = target: Thyroid hormone receptor beta (Homo sapiens) (UniProt P10828); assay: qHTS assay for small molecule agonists of thyroid hormone receptor beta signaling (AID 588545);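 further: 0% = DMSO only and 100% = 10 nM T3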
Thyroid hormone receptor beta (Homo sapiens), sequence (P10828 whole entry, looked up): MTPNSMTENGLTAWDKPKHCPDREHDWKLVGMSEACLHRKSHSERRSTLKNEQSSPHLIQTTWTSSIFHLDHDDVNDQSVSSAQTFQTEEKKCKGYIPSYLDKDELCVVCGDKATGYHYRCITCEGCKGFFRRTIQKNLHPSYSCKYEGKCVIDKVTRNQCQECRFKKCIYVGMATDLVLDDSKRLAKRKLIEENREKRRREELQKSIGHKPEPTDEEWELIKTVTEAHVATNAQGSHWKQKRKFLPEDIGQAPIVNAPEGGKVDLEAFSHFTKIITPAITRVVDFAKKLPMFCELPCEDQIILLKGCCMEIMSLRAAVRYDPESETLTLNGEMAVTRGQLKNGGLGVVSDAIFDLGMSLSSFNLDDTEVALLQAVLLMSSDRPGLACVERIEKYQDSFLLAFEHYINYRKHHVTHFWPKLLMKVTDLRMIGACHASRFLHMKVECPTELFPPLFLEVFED
In short: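 TR-UAS-bla-GripTite HEK 293 cells in medium with 2% charcoal/dextran FBS, 0.1 mM NEAA and 1 mM sodium pyruvate were treated with titrated compounds for 18 hrs at 37 C. Beta-lactamase reporter was read with CCF4 dye (ex 405, em 460/530 nm); EC50 from Hill fits.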

[8] = qHTS assay for small molecule antagonists of retinoid X receptor alpha signaling (AID 588546; active means well fitted inhibition curve with a large enough effect in the signal ratio, with a control signal flat, not every such curve was filed as active; the % refers to the signal ratio;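 further: cells stimulated with 9-cis-retinoic acid as agonist; on the % scale 0 is the no-effect control and ±100 the full control effect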); details: HEK293T RXRa-UAS-bla, beta-lactamase ratio, antagonist mode; measured here: W530 green channel, cytotoxicity proxy
In short: (§1)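 Beta-lactamase reporter inhibition, read as CCF4 fluorescence ratio (ex 405, em 460/530 nm) after 2 h at RT. HEK293T UAS-bla cells, 2500/well, were stimulated with 9-cis-RA at 500 or 100 nM final alongside test compound for 18 h at 37 C.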

[9] = target: Retinoic acid receptor RXR-alpha (Homo sapiens) (UniProt P19793); assay: as above; details: HEK293T RXRa-UAS-bla, beta-lactamase ratio, antagonist mode
In short: as §1

[10] = target: Thyroid hormone receptor beta (Homo sapiens) (UniProt P10828); assay: qHTS assay for small molecule antagonists of thyroid hormone receptor beta signaling (AID 588547; active means well fitted inhibition curve with a large enough effect in the signal ratio, with a control signal flat, not every such curve was filed as active; the % refers to the signal ratio;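 further: cells stimulated with 0.4 nM T3 agonist during compound exposure; series mostly up to about 77 µM; on the % scale 0 is the no-effect control and ±100 the full control effect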); details: TR-UAS-bla HEK293, beta-lactamase ratio, antagonist mode, 18 h
In short: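 TR-UAS-bla GripTite HEK293 cells in 2% charcoal/dextran FBS medium; compounds 0.59 nM to 92 uM with T3 at 0.4nM final, 18 h at 37 C. Beta-lactamase read by CCF4 fluorescence (460/530 nm); Hill fits gave IC50 and efficacy.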

[11] = qHTS assay for small molecule activators of the p53 signaling pathway (AID 651743; active means well fitted activation curve with a large enough effect in the signal ratio, not every such curve was filed as active; the % refers to the signal ratio; further: series mostly up to about 92 µM; % of control where 0% means no effect); details: HCT-116 p53RE-bla, beta-lactamase FRET ratio, 16 h; activation: stronger effect = higher value
In short: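 Reporter: beta-lactamase driven by p53 response elements, stably integrated in HCT-116 cells. Cells seeded at 4,000/well, 5 h preincubation, compound (DMSO) 16 h at 37 C; B/G FRET substrate 2 h RT; fluorescence intensity read.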

[12] = qHTS assay for environmental chemicals that activate the Aryl hydrocarbon Receptor (AhR) signaling pathway (AID 651777; active means well fitted curve in the direction sought with a large enough effect; an effect the other way counts as inactive or inconclusive; further: % of control where 0% means no effect; nearly all actives have a fitted effect of over 15% in size); details: 1A2-DRE human hepatoma cells, luciferase, 24 h; activation: stronger effect = higher value
In short: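 Measured luciferase activity, read 30 min after One-Glo addition at room temperature, from human hepatoma cells bearing a dioxin response element–CYP1A2 promoter reporter and exposed to compound for 24 hr at 37 C.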

[13] = target: Peroxisome proliferator-activated receptor alpha (Homo sapiens) (UniProt Q07869); assay: qHTS assay for small molecule agonists of the peroxisome proliferator-activated receptor alpha (PPARalpha) signaling pathway (AID 651778; active means well fitted curve in the direction sought with a large enough effect; an effect the other way counts as inactive or inconclusive; further: % of control where 0% means no effect); details: PathHunter PPARalpha complementation, chemiluminescence, 6 h; max response: stronger effect = higher value
Peroxisome proliferator-activated receptor alpha (Homo sapiens), sequence (Q07869 whole entry, looked up, the tested form may be a part): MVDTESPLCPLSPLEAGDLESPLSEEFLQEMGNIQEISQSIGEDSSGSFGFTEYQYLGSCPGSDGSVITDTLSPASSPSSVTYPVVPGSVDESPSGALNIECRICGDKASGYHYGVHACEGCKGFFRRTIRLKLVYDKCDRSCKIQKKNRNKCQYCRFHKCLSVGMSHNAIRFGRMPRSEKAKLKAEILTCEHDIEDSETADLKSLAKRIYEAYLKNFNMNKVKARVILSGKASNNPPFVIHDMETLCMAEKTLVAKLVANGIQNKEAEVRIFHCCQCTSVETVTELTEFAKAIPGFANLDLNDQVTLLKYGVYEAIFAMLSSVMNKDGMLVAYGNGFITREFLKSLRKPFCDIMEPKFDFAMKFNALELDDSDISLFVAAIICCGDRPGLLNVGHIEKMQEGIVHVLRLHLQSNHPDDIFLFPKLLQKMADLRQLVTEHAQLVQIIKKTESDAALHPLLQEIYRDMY
In short: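 Enzyme-fragment complementation assay in which ligand-bound PPARalpha translocates and forms an active enzyme that generates chemiluminescence. Cells were plated overnight, exposed to compound for 6 hr at 37 C, and then given detection reagent for 60 min at room temperature.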

[14] = qHTS assay for small molecule agonists of the antioxidant response element (ARE) signaling pathway measured by Nrf2-dependant transcriptional activity (AID 720636; active means well fitted curve in the direction sought with a large enough effect in the repeat runs; an effect the other way counts as inactive or inconclusive;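 further: HepG2 cells with an ARE-driven luciferase reporter; % of control where 0% means no effect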)
In short: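 In HepG2 cells engineered with an Nrf2-responsive luciferase gene, ARE induction was quantified as luminescence after 16 hr compound treatment at 37 C.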

[15] = qHTS assay for small molecule agonists of the antioxidant response element (ARE) signaling pathway measured by Nrf2-dependant transcriptional activity - cell viability counter screen (AID 720653; active means well fitted curve in the direction sought with a large enough effect in the repeat runs; an effect the other way counts as inactive or inconclusive; further: on the % scale 0 is the no-effect control and ±100 the full control effect); details: ARE-bla HepG2 viability, CellTiter-Glo ATP luminescence, 16 h; max response: stronger effect = lower value
In short: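 ARE-bla HepG2 cells treated with compounds for 16 h at 37C; this counter screen measures viability as intracellular ATP by CellTiter-Glo luminescence after 30 min at room temperature.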

[16] = qHTS assay for cell viability of HEK293 cells (AID 743288; active means well fitted curve in the direction sought with a large enough effect; an effect the other way counts as inactive or inconclusive; further: on the % scale 0 is the no-effect control and ±100 the full control effect; nearly all actives have a fitted effect of over 50% in size); details: ATP luminescence (CellTiter-Glo), 18 h; max response: stronger effect = lower value
In short: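 Readout is luciferase-coupled ATP content (CellTiter-Glo luminescence, 30 min room temperature) as a measure of metabolically competent cells. Parental HEK293 cells were plated 5 h or more before compound addition, then treated 18 h at 37 C.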

[17] = qHTS assay for cell viability of the p53RE-bla HCT-116 cell line (AID 743292; active means well fitted curve in the direction sought with a large enough effect; an effect the other way counts as inactive or inconclusive; further: on the % scale 0 is the no-effect control and ±100 the full control effect; nearly all actives have a fitted effect of over 55% in size)
In short: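 Intracellular ATP of p53RE-bla HCT-116 cells measured by luciferase luminescence following 16 h compound incubation at 37 C; DMSO-only wells served as vehicle controls.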

[18] = target: Nuclear receptor subfamily 1 group I member 2 (Rattus norvegicus) (UniProt Q9R1A7); assay: qHTS assay for small molecule activators of the rat pregnane X receptor (rPXR) signaling pathway (AID 651751; call rule not given here; further: 0% is about no effect); details: rPXR reporter cells, luciferase (One-Glo), 24 h
Nuclear receptor subfamily 1 group I member 2 (Rattus norvegicus), sequence (Q9R1A7 whole entry, looked up): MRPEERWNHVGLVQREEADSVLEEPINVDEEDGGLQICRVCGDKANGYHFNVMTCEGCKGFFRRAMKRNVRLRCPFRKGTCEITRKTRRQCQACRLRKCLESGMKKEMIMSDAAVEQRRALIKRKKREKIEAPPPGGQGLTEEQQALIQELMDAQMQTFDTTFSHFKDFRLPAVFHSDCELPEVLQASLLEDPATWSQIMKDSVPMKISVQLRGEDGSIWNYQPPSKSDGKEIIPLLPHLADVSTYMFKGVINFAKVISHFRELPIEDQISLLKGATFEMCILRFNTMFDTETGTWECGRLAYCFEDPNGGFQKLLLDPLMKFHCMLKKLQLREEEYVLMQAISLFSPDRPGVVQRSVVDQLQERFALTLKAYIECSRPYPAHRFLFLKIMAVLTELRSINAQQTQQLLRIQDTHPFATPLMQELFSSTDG

[19] = qHTS assay for small molecule activators of the human pregnane X receptor (PXR) signaling pathway (AID 720659; call rule not given here; further: 0% is about no effect)
[20] = target: Estrogen receptor (Homo sapiens) (UniProt P03372); assay: qHTS assay for small molecule agonists of estrogen receptor alpha signaling (AID 588514); further: nearly all actives have a fitted effect of over 70% in size; further: potency means the concentration at half of the fitted maximal effect;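 on activation: 0% = vehicle only and 100% = reference agonist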
In short: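 Read-out: CCF4 fluorescence from a beta-lactamase reporter in ER-alpha-UAS-bla HEK 293 cells after 18 hrs of compound exposure at 37 C. Normalized to 20 nM 17-beta-estradiol (100%) and DMSO (0%).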

Row | SMILES | Potency [1] | max response [2] [%] | Potency [3] | outcome [4] | max response [5] [%] | Potency [6] | Potency [7] | max response [8] [%] | max response [9] | activity change % (negative = inhibition) [10] | activation [11] | activation [12] | max response [13] | Potency [14] | max response [15] | max response [16] | Potency [17] | max response [18] | outcome [19] | Potency [20]
1 | CC(C)(C)c1n[nH]c(=O)n(N)c1=O | inactive | -9.84 | inactive | inactive | -20 | inactive | inactive | -5.34 | -3.59% (inactive) | 0.427% (inactive) | 1.96% (inactive) | -0.927% (inactive) | 0.89% (inactive) | inactive | -8.89% (inactive) | -15.1% (inactive) | inactive | 8.96% (inactive) | inactive | –
2 | NNS(=O)(=O)c1ccc(Oc2ccc(S(=O)(=O)NN)cc2)cc1 | inactive | 18.7 | – | inactive | -6.27 | inactive | inactive | -11.5 | -7.05% (inactive) | -2.89% (inactive) | -0.745% (inactive) | 0.263% (inactive) | – | inactive | -13.9% (inactive) | 0.11% (inactive) | inactive | 8.65% (inactive) | inactive | 447 nM (active)
3 | Brc1ccc(Br)c(Br)c1 | inactive | – | inactive | inactive | 0.274 | inactive | inactive | -16.3 | -14.6% (inactive) | -13.9% (inactive) | -2.82% (inactive) | 2.73% (inactive) | -4.16% (inactive) | inactive | -18% (inactive) | -15.6% (inactive) | inactive | -1.74% (inactive) | inactive | inactive
4 | CC(=O)OC(C)(C)C1CC=C(C)CC1 (centres undefined) | inactive | -21.5 | – | inactive | -9.79 | inactive | – | -19.2 | -1.89% (inactive) | -6.17% (inactive) | -1.29% (inactive) | -2.57% (inactive) | -5.04% (inactive) | inactive | -6.08% (inactive) | -11.3% (inactive) | inactive | -1.76% (inactive) | inactive | inactive
5 | CC(=O)OC1CCC(C(C)(C)C)CC1 (centres undefined) | inactive | -10.4 | inactive | inactive | -2.86 | inactive | inactive | -1.04 | -6.71% (inactive) | 5.89% (inactive) | -2.06% (inactive) | – | -0.283% (inactive) | – | 0.584% (inactive) | -10.3% (inactive) | inactive | 4.95% (inactive) | inactive | –
6 | c1ccc(OCCOc2ccccc2)cc1 | inactive | 9.85 | inactive | inactive | – | – | inactive | -12.8 | -10.1% (inactive) | 5.59% (inactive) | 2.08% (inactive) | – | – | – | -8.94% (inactive) | -4.78% (inactive) | inactive | – | – | inactive
